# Assay results published in PubChem BioAssay (Tox21).
# Records with an inconclusive call do not appear. Entries that show only a call come without a potency. A number with no mark means an inactive call. Calls of active or inactive are those of the source. Calls come from the whole dose curve; as a rule, active = well fitted inhibition curve with a large enough effect in the repeat runs; inconclusive = weak or mixed curves; inactive = flat fitted curve, though single readings scatter.
# Target: Luciferin 4-monooxygenase (Photinus pyralis) (UniProt P08659)
# Sequence (P08659 whole entry, looked up): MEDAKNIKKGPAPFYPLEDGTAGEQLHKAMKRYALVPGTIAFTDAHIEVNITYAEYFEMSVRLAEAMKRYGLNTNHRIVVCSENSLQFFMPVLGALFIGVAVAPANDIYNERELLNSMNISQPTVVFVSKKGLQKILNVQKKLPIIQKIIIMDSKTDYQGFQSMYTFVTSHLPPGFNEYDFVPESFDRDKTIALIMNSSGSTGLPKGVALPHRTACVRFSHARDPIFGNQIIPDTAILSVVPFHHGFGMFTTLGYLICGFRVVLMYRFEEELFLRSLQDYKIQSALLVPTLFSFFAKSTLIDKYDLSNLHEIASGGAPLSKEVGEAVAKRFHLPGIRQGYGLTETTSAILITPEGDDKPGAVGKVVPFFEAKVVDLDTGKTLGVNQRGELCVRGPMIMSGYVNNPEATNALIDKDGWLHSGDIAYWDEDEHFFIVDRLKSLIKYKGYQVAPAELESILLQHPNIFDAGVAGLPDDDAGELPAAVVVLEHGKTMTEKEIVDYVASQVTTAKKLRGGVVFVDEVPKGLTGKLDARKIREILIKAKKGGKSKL
# Assay: qHTS assay to identify small molecule inhibitors of firefly luciferase (AID 1224835); note: nearly all actives have a fitted effect of over 25% in size
# Details: purified P. pyralis luciferase, luminescence inhibition; series mostly up to 115 µM
# From the text: U.S. Tox21 Program National Center for Advancing Translational Sciences [NCATS] NIH Chemical Genomics Center [NCGC] U.S. Environmental Protection Agency [EPA] National Institutes of Environmental Health Sciences [NIEHS] National Toxicology Program [NTP] U.S. Food and Drug Administration [FDA] Tox21 Assay Overview: Firefly (Photinus pyralis) luciferase is one of the most commonly used transcriptional reporters. Firefly luciferase reporter-gene assays are generally considered one of the most sensitive assay types (Wood, 1995; Wood, 1998). However, it was initially observed, in 1991, by Thompson et al., that compounds that resemble the substrates of firefly luciferase (FLuc) can act as competitive inhibitors of the enzyme, and that these compounds, upon interaction with luciferase in the cell, can actually stabilize the protein and increase its half-life. Previous profiling work by other groups to determine the prevalence of compounds that affect FLuc enzymatic activity (PubChem AID 411) identified that ~3% of the MLSMR library (then at ~72K) inhibited FLuc. […] Thus the Tox21 10K library is profiled for activity against FLuc using a biochemical assay of purified FLuc and KM concentrations of FLuc substrates (D-luciferin and ATP).
# These assay plates were then treated with 23nL of compound or DMSO using a Kalypsys pin tool, which allows for delivery of a 6-point interplate titration of each compound to the assay plate (quantitative HTS.) 1 uL of firefly luciferase mix (containing 50 mM Tris acetate, pH 7.6, 0.04 uM P. pyralis luciferase, 0.01% Tween, 0.05% BSA and dH2O) was then delivered by FRD to each well. Luciferase activity was then measured using a ViewLux CCD imager.
SMILES,Potency,"activity change, negative = inhibition"
CC(CC=O)CC(C)(C)C (stereo not given),inactive,
CCCCOCCOC(=O)COc1cc(Cl)c(Cl)cc1Cl,inactive,
CCCCN1C=CN(C)C1,,-0.0434% [at 23.6 µM]
C[C@@H]1CCC[C@H](C)N1,inactive,
FB(F)F,inactive,
C=C(C)C(=O)OCC1CCCO1 (stereo not given),inactive,
CC12CCC(C(=O)C1=O)C2(C)C (stereo not given),inactive,
CC[N+](C)(CC)CCOC(=O)C1c2ccccc2Oc2ccccc21,inactive,
Cc1ccc(-c2ncc(Cl)cc2-c2ccc(S(C)(=O)=O)cc2)cn1,inactive,
CCCC[N+](C)(CCCC)CCCC,inactive,
CCOc1ccc2nc(S(N)(=O)=O)sc2c1,34.7 µM (active),
O=S(=O)(O)c1cc(O)c(O)c(S(=O)(=O)O)c1,inactive,
c1ccc(Cc2ccccc2)cc1,inactive,
O=C(O)CC(C(=O)O)S(=O)(=O)O (stereo not given),inactive,
CC(C)C[C@@H](N)C(=O)O,,-3.09% [at 23.6 µM]
COc1ccc2cc1Oc1cc3c(cc1OC)CC[N+](C)(C)[C@H]3Cc1ccc(cc1)Oc1c(OC)c(OC)cc3c1[C@@H](C2)[N+](C)(C)CC3,inactive,
C[N+]12CCC(CC1)C(OC(=O)C(O)(c1ccccc1)c1ccccc1)C2 (stereo not given),inactive,
CNCCO,inactive,
Clc1cc(Cl)cc(Cl)c1,inactive,
CC(C)(CCC(=O)O)C(=O)O,inactive,

SMILES,Potency,"activity change, negative = inhibition"
CCN(CC#N)c1cccc(C)c1,inactive,
N[C@H](C(=O)O)[C@@H](O)c1ccc(O)c(O)c1,inactive,
NS(=O)(=O)Cc1noc2ccccc12,inactive,
O=[N+]([O-])c1cncn1CCN1CCOCC1,inactive,
Cc1coc2ccccc2c1=O,inactive,
CC/C=C\CCOC(C)OCC (stereo not given),inactive,
CC(=O)Oc1cccc(C)c1,inactive,
O=S(=O)(O)c1cccc2c(S(=O)(=O)O)cccc12,inactive,
CC1=CC(=O)[C@H]2C[C@@H]1C2(C)C,inactive,
CN1[C@@H]2CC[C@H]1CC(OC(=O)C(O)c1ccccc1)C2 (stereo not given in full),inactive,
OCCc1ccccn1,inactive,
CN(C)[C@@H]1C(=O)C(C(=O)NCN2CCCC2)=C(O)[C@@]2(O)C(=O)C3=C(O)c4c(O)cccc4[C@@](C)(O)C3C[C@@H]12 (stereo not given in full),inactive,
CC(C)(N)C#N,inactive,
CN1C(C)(C)CC(O)CC1(C)C,inactive,
O=C(O)c1cc(C(=O)O)cc(C(=O)O)c1,inactive,
CCN1C=CN(C)C1C (stereo not given),inactive,
C=C(C)C(=O)OCC(O)CO (stereo not given),inactive,
CCCCCCC#CC(=O)OC,inactive,
Nc1ccn([C@@H]2O[C@H](CO)[C@@H](O)C2O)c(=O)n1 (stereo not given in full),inactive,
CC1OC1C1CCC2(C)OC2C1 (stereo not given),inactive,
